These results are taken from PubChem BioAssay (NCI).

Among the test systems are HCT-15 colon; HT29 colon; SNB-75 CNS; SNB-19 CNS; U251 CNS; PC-3 prostate; SK-MEL-5 melanoma; UACC-62 melanoma; LOX IMVI melanoma; SK-MEL-28 melanoma; SK-MEL-2 melanoma; EKVX NSCLC; SN12C renal; UO-31 renal; TK-10 renal; ACHN renal; CAKI-1 renal; A498 renal; CCRF-CEM leukemia; MOLT-4 leukemia.
Experiment in all cases: NCI-60 one-dose screen, 48 h (100 = growth as untreated, 0 = no growth, -100 = all killed)
Holding throughout (settings): 10 µM unless noted

SMILES strings stand for the structures. Values joined by “and” are separate entries in the source; they are usually repeats but may differ in a detail not shown here. Equal values may be shown once. The panel holds about 83,000 compounds, 20% with a hit somewhere; the sample as a whole holds those more often.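 Values shown are percent growth following 48 h exposure of cells in 96-well plates to a single concentration of compound; below 10 was considered active.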 A number with no mark means an inactive call. Active and inactive are the calls of the source.

For the compound `CCOC(=O)CC1CSC(c2cccc(Cl)c2)=N1` (centres undefined), the growth in the test on HCT-15 colon was 106%; with HT29 colon, 102%; in the test on SNB-75 CNS, 106%; in the test with SNB-19 CNS, 106%; in the test on U251 CNS it was 102%; in the test with PC-3 prostate it was 103%. In addition, the growth with SK-MEL-5 melanoma was 100%; in the test with UACC-62 melanoma, 101%; with LOX IMVI melanoma, 95.7%; with SK-MEL-28 melanoma, 110%; in the test with SK-MEL-2 melanoma, 109%; with EKVX NSCLC, 100%. Moreover, the growth is 106% in the test with SN12C renal; 96.4% in the test on UO-31 renal; 92.1% in the test with TK-10 renal; 109% with ACHN renal; 97.8% with CAKI-1 renal; 81.9% in the test with A498 renal. Moreover, the growth with CCRF-CEM leukemia was 102%; in the test with MOLT-4 leukemia, 95%.

Take `O=S(=O)(Nc1ccc(F)cc1)c1ccc(-c2cnc(C3CC3)o2)cc1`: the growth with HCT-15 colon was 19.9%; in the test on HT29 colon it was 7.98% (active); in the test with SNB-75 CNS it was 0.813% (active); in the test on SNB-19 CNS it was 29.7%; with U251 CNS, 21%; in the test with PC-3 prostate, 31.2%. The growth is 25.5% in the test on SK-MEL-5 melanoma; 27.5% in the test with UACC-62 melanoma; 51.5% in the test with LOX IMVI melanoma; 56.2% in the test on SK-MEL-28 melanoma; 12.8% in the test with SK-MEL-2 melanoma; 44.4% with EKVX NSCLC. Also, the growth in the test on SN12C renal was 35.5%; in the test on UO-31 renal it was 36.3%; with TK-10 renal, 32.4%; with ACHN renal, 32%; in the test with CAKI-1 renal, 36.3%; in the test on A498 renal, 14.1%. Also, the growth is 10.5% in the test with CCRF-CEM leukemia and 12.7% in the test with MOLT-4 leukemia.

For the compound `N#CC1C(=O)c2ccccc2C1c1ccccc1` (centres undefined), the growth with HCT-15 colon is 101% and 95.5%; with HT29 colon it was 114% and 110%; with SNB-75 CNS, 89.5% and 93.2%; with SNB-19 CNS, 97.1% and 98.5%; in the test with U251 CNS, 98.6% and 99.8%; with PC-3 prostate, 111% and 116%. Moreover, the growth is 96.8% and 103% with SK-MEL-5 melanoma; 100% and 101% with UACC-62 melanoma; 91.5% and 98.1% in the test on LOX IMVI melanoma; 107% and 117% in the test on SK-MEL-28 melanoma; 103% in the test on SK-MEL-2 melanoma; 103% with EKVX NSCLC. Also, the growth in the test on SN12C renal was 101% and 98.5%; with UO-31 renal, 74% and 84.6%; with TK-10 renal, 109% and 106%; with ACHN renal, 108% and 103%; with CAKI-1 renal, 92.2% and 93.6%; with A498 renal, 128% and 99.1%. Also, the growth is 98.2% and 94.2% with CCRF-CEM leukemia; 80.4% and 83.3% in the test on MOLT-4 leukemia.

Regarding `CCCCCC#CC1OC23CCCCC2C(C#N)(C(=N)O3)C1(C#N)C#N` (centres undefined), the growth was 102% in the test with HCT-15 colon; 88% with HT29 colon; 88.5% in the test with SNB-75 CNS; 95% with SNB-19 CNS; 96.4% with U251 CNS; 81% in the test with PC-3 prostate. The growth in the test on SK-MEL-5 melanoma was 96.7%; in the test on UACC-62 melanoma it was 83.1%; in the test on LOX IMVI melanoma, 89.7%; in the test with SK-MEL-28 melanoma, 109%; in the test with SK-MEL-2 melanoma, 93%; in the test on EKVX NSCLC, 97.1%. Besides, the growth with SN12C renal is 93%; in the test with UO-31 renal, 97.1%; with TK-10 renal it was 108%; in the test on ACHN renal it was 102%; in the test with CAKI-1 renal, 101%; in the test on A498 renal, 93.6%. The figures for the growth with CCRF-CEM leukemia and in the test on MOLT-4 leukemia were 88.4% and 99.9%, respectively.

In the case of `COc1ccc(Nc2nn3c(SCC(=O)c4ccc(C)cc4)nnc3s2)cc1`, the growth in the test with HCT-15 colon is 105%; in the test with HT29 colon it was 105%; in the test on SNB-75 CNS, 95.7%; in the test on SNB-19 CNS, 98.8%; with U251 CNS it was 106%; in the test with PC-3 prostate, 85.5%. Besides, the growth in the test with SK-MEL-5 melanoma is 95.4%; in the test on UACC-62 melanoma, 83.7%; in the test with LOX IMVI melanoma it was 95.9%; in the test with SK-MEL-28 melanoma it was 109%; in the test with SK-MEL-2 melanoma, 98.2%; in the test on EKVX NSCLC it was 99.9%. Besides, the growth was 101% with SN12C renal; 58.7% in the test on UO-31 renal; 107% in the test with TK-10 renal; 86.5% in the test with ACHN renal; 75.2% with CAKI-1 renal; 93.7% in the test on A498 renal. For the same compound, the growth is 98.1% in the test with CCRF-CEM leukemia and 85.4% in the test on MOLT-4 leukemia.

Turning to `Cn1c(=O)c2c(nc(Nc3cc(=O)[nH]c(=O)[nH]3)n2Cc2ccccc2)n(C)c1=O`, the growth in the test on HCT-15 colon is 98.3%; in the test with HT29 colon, -4.46% (active); with SNB-75 CNS it was -21% (active); in the test on SNB-19 CNS, 96.9%; with U251 CNS, 12.2%; with PC-3 prostate, 92.2%. Besides, the growth is 98.1% in the test on SK-MEL-5 melanoma; 88.3% with UACC-62 melanoma; 92.3% with LOX IMVI melanoma; 101% with SK-MEL-28 melanoma; -2.98% (active) with SK-MEL-2 melanoma; 90% with EKVX NSCLC. For the same compound, the growth was 95.2% with SN12C renal; 79.5% in the test on UO-31 renal; 14.3% in the test with TK-10 renal; 100% with ACHN renal; 37.9% in the test on CAKI-1 renal; -13.8% (active) in the test on A498 renal. Further, in the test on MOLT-4 leukemia, the growth was 92.7%.
